# Laboratory results published in PMC7862700, “An all-to-all approach to the identification of sequence-specific readers for epigenetic DNA modifications on cytosine”.
# Tests used:
# Test in all cases: DAPPL (digital affinity profiling via proximity ligation, sequencing); 10 mM Tris-HCl pH 7.5, 50 mM NaCl, 1 mM DTT, 4% glycerol, room temperature, 30 min; GST-TFs on glutathione beads, 16-mer random dsDNA library, 0.1% formaldehyde crosslink after washing; high values mean tight binding
# FEV = biological target: T1, FEV (Homo sapiens, UniProt Q99581 1-238); details: protein: recombinant; tags: N-terminal GST; dsDNA, one strand shown
# T1 sequence: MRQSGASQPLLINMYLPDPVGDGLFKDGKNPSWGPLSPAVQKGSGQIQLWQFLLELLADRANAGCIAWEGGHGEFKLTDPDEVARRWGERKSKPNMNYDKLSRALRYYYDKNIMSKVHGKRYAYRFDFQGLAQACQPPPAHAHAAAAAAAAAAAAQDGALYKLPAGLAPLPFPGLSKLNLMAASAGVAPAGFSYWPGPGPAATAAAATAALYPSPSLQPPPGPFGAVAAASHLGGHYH
# Summary of the method: (§1)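 Binding signal is each hexamer's read frequency for a factor divided by its frequency in the tag-only sample. The factors were GST-fused human transcription factors from yeast, captured on glutathione beads, DNA-barcoded and pooled with that sample. Pools were incubated with 200 nmole of a random double-stranded 16-mer DNA library in Tris/NaCl/DTT/glycerol buffer at room temperature for 30 min, then washed, crosslinked with 0.1% formaldehyde, proximity-ligated with BsaI/T4 ligase (1 h, 37 °C), PCR-amplified and sequenced on an Illumina NextSeq500.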
# ETV5 = ETV5 (Homo sapiens, UniProt P41161 1-510); details: protein: recombinant; tags: N-terminal GST; dsDNA, one strand shown
# Summary of the method: as §1
# HSF1 = HSF1 (Homo sapiens, UniProt Q00613 1-529); details: protein: recombinant; tags: N-terminal GST; chain copies: 3; dsDNA, one strand shown
# Summary of the method: as §1
# SPIC = biological target: T2, SPIC (Homo sapiens, UniProt Q8N5J4 1-248); details: protein: recombinant; tags: N-terminal GST; dsDNA, one strand shown
# T2 sequence: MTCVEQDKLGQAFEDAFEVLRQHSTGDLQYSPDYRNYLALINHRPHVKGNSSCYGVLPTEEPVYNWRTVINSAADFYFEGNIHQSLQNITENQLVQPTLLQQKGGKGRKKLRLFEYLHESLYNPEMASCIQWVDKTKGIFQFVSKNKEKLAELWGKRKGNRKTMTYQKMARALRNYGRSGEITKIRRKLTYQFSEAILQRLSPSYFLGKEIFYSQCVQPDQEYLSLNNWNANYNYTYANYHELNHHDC
# Summary of the method: as §1
# ELF4 = ELF4 (Homo sapiens, UniProt Q99607 1-663); details: protein: recombinant; tags: N-terminal GST; dsDNA, one strand shown
# Summary of the method: as §1
# ELK4 = biological target: T3, ELK4 (Homo sapiens, UniProt P28324-2 1-405); details: protein: recombinant; tags: N-terminal GST; dsDNA, one strand shown
# T3 sequence: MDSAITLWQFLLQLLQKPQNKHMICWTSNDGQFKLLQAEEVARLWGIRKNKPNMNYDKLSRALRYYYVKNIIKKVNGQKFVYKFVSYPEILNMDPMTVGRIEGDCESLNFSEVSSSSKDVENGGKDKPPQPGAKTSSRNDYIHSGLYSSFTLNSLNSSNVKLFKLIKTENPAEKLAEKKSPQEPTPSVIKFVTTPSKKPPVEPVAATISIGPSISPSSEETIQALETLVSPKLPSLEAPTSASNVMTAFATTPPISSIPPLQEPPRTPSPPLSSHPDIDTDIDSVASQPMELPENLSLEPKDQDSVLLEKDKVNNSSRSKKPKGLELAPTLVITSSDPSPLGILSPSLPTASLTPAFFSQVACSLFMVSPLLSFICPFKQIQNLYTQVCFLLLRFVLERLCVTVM
# Summary of the method: as §1
# ETV2 = biological target: T4, ETV2 (Homo sapiens, UniProt O00321 1-342); details: protein: recombinant; tags: N-terminal GST; dsDNA, one strand shown
# T4 sequence: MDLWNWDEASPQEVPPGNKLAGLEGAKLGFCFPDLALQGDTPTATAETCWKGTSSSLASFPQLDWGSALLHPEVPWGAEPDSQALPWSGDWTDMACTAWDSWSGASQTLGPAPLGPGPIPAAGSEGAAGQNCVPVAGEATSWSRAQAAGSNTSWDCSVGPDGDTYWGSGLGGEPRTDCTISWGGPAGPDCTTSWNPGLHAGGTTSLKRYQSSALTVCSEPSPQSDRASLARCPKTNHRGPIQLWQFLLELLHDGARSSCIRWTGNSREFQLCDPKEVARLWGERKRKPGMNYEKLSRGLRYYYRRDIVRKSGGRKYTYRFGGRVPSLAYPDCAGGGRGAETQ
# Summary of the method: as §1
# ELF3 = biological target: T5, ELF3 (Homo sapiens, UniProt P78545 1-371); details: protein: recombinant; tags: N-terminal GST; dsDNA, one strand shown
# T5 sequence: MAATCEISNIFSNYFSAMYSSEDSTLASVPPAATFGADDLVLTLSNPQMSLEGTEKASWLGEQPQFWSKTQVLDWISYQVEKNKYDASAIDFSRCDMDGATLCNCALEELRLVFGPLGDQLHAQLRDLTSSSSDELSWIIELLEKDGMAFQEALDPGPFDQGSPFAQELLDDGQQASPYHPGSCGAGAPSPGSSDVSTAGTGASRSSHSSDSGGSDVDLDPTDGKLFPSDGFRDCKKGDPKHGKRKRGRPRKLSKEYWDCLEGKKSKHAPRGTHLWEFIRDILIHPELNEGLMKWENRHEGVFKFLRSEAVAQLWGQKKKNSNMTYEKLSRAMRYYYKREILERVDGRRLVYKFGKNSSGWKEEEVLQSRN
# Summary of the method: as §1
# CRX = CRX (Homo sapiens, UniProt O43186 1-299); details: protein: recombinant; tags: N-terminal GST; dsDNA, one strand shown
# Summary of the method: as §1
# ETV1 = ETV1 (Homo sapiens, UniProt P50549 1-477); details: protein: recombinant; tags: N-terminal GST; dsDNA, one strand shown
# Summary of the method: as §1
# ERF = biological target: T6, ERF (Homo sapiens, UniProt P50548 1-548); details: protein: recombinant; tags: N-terminal GST; dsDNA, one strand shown
# T6 sequence: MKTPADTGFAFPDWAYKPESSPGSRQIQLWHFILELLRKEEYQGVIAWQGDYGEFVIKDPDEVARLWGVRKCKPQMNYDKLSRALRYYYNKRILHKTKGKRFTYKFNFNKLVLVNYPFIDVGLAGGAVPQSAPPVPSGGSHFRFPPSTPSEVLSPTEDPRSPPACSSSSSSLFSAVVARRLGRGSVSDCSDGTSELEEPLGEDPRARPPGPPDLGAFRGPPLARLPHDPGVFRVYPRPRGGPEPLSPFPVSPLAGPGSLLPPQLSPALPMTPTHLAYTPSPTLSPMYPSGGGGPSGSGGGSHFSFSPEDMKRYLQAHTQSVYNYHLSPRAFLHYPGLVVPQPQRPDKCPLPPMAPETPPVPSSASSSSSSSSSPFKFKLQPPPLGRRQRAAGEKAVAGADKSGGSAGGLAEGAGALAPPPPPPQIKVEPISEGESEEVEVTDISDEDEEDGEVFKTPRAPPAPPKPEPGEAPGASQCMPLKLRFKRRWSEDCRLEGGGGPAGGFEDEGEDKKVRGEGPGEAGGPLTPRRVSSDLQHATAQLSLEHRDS
# Summary of the method: as §1
# ETV3L = biological target: T7, ETV3L (Homo sapiens, UniProt Q6ZN32 1-361); details: protein: recombinant; tags: N-terminal GST; dsDNA, one strand shown
# T7 sequence: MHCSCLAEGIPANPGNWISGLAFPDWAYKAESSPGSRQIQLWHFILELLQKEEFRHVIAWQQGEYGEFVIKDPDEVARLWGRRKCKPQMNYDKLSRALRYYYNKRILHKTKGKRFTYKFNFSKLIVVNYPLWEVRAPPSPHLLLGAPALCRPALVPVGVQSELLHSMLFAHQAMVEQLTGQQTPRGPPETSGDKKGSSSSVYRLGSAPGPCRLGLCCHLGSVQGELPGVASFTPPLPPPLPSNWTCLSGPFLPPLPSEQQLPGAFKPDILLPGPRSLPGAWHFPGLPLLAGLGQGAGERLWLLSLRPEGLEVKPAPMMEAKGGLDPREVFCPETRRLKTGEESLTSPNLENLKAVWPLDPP
# Summary of the method: as §1
# ETS2 = biological target: T8, ETS2 (Homo sapiens, UniProt P15036 1-469); details: protein: recombinant; tags: N-terminal GST; dsDNA, one strand shown
# T8 sequence: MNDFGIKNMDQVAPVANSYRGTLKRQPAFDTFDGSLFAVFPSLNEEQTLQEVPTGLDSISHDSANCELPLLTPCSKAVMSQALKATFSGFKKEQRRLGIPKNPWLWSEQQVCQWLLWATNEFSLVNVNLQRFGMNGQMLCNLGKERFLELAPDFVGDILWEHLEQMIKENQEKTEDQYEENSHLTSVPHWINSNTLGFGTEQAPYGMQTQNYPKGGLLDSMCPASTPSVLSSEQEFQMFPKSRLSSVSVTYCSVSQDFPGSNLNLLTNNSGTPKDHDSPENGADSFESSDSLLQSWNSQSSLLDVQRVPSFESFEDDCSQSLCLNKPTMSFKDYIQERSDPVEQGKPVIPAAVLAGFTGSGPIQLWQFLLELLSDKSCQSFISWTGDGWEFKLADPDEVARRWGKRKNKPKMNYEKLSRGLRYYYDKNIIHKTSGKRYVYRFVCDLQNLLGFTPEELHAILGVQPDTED
# Summary of the method: as §1
# SPDEF = biological target: T9, SPDEF (Homo sapiens, UniProt O95238 1-335); details: protein: recombinant; tags: N-terminal GST; dsDNA, one strand shown
# T9 sequence: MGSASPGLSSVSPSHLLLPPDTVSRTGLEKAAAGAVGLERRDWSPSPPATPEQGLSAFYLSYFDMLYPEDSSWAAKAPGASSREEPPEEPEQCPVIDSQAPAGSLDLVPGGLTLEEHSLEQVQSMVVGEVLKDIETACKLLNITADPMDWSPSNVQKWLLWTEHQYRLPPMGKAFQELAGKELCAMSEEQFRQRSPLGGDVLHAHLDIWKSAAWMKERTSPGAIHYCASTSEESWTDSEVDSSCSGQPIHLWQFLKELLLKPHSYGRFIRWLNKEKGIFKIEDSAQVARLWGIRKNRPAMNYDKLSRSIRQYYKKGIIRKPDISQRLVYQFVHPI
# Summary of the method: as §1
# ETV7 = biological target: T10, ETV7 (Homo sapiens, UniProt Q9Y603 1-341); details: protein: recombinant; tags: N-terminal GST; dsDNA, one strand shown
# T10 sequence: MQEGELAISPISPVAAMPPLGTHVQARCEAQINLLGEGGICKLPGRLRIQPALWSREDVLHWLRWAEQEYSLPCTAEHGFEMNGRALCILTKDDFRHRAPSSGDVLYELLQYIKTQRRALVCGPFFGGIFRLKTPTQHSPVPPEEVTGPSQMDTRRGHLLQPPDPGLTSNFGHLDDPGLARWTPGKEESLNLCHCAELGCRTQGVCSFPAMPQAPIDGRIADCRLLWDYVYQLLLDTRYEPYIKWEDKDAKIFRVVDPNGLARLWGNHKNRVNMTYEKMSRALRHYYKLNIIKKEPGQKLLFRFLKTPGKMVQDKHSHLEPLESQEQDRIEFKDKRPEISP
# Summary of the method: as §1
# ELF5 = biological target: T11, ELF5 (Homo sapiens, UniProt Q9UKW6-2 1-255); details: protein: recombinant; tags: N-terminal GST; dsDNA, one strand shown
# T11 sequence: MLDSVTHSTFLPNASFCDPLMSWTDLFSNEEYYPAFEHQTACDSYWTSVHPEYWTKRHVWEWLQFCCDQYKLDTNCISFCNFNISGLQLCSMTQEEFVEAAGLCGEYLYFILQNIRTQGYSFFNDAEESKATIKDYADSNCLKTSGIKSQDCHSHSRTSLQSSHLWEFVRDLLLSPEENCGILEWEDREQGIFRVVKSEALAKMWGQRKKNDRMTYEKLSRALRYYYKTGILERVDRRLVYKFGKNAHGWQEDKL
# Summary of the method: as §1
# ETV3 = biological target: T12, ETV3 (Homo sapiens, UniProt P41162-2 1-143); details: protein: recombinant; tags: N-terminal GST; dsDNA, one strand shown
# T12 sequence: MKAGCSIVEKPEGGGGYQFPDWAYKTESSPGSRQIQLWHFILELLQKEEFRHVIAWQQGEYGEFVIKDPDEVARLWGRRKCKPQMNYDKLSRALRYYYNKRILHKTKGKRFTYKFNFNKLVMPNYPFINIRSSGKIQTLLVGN
# Summary of the method: as §1
# ETV6 = ETV6 (Homo sapiens, UniProt P41212 1-452); details: protein: recombinant; tags: N-terminal GST; dsDNA, one strand shown
# Summary of the method: as §1
# Sequence of ETV6 (P41212 whole entry): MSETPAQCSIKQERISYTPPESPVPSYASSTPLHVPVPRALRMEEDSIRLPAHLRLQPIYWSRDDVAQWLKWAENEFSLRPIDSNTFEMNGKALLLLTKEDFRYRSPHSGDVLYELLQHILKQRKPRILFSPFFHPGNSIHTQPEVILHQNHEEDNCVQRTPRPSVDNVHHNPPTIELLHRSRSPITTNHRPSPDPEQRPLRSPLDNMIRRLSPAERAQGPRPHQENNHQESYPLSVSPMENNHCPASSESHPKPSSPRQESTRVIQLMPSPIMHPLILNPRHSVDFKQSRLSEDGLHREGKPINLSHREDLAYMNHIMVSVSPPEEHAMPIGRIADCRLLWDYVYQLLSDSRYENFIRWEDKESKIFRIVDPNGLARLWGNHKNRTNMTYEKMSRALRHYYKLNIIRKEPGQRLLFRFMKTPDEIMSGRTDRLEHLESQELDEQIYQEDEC
# Sequence of CRX (O43186 whole entry): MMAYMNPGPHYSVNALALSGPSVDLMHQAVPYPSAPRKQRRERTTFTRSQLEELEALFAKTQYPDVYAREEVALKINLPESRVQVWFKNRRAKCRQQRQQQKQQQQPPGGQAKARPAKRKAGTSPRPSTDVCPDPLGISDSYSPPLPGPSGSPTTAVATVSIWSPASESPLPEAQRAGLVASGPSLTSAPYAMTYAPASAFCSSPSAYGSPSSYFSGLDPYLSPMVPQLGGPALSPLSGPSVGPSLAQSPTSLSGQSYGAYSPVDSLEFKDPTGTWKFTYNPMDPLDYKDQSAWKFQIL
# Sequence of HSF1 (Q00613 whole entry): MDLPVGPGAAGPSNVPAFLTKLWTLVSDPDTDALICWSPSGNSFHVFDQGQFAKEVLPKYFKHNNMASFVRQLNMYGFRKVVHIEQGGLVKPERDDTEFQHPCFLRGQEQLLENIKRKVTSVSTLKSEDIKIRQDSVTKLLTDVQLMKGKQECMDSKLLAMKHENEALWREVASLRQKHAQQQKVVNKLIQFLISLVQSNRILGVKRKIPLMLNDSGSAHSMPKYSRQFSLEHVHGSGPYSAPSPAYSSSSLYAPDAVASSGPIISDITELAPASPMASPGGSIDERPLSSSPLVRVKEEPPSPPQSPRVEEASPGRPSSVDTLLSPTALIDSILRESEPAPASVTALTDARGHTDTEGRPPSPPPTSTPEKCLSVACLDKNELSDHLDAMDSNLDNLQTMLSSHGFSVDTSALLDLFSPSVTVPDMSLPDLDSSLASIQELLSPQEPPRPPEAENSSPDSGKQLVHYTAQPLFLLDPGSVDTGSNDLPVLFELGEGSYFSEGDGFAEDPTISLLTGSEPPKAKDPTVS
# Sequence of ELF4 (Q99607 whole entry): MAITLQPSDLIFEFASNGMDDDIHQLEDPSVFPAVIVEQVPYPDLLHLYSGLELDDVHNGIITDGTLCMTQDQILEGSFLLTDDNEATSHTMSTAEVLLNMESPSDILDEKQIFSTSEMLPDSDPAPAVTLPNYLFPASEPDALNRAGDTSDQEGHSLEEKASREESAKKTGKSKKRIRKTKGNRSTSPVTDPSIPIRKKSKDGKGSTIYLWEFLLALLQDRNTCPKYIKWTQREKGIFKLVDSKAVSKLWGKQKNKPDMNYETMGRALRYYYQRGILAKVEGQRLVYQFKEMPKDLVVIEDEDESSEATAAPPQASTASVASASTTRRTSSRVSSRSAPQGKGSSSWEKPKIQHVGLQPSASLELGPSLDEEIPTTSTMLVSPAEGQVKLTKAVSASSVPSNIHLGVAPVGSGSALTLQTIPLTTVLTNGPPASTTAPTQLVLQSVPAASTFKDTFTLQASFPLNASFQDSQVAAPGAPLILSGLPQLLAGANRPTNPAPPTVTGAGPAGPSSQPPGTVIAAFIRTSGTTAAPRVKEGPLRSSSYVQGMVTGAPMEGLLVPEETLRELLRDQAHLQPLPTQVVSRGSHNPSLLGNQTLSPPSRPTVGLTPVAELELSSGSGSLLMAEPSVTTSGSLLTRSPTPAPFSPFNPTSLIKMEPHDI
# Sequence of ETV1 (P50549 whole entry): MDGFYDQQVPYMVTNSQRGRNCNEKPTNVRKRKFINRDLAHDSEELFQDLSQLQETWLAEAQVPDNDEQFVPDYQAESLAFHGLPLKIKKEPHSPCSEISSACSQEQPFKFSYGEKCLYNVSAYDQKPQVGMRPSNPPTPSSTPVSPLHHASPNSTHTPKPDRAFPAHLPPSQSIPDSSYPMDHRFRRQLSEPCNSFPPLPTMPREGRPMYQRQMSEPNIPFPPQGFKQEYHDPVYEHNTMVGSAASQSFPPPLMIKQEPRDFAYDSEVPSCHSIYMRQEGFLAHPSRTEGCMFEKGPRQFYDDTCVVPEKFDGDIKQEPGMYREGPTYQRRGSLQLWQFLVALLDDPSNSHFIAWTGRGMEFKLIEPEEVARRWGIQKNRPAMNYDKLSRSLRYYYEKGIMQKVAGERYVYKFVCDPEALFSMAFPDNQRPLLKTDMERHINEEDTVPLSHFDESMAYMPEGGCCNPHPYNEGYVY
# Sequence of ETV5 (P41161 whole entry): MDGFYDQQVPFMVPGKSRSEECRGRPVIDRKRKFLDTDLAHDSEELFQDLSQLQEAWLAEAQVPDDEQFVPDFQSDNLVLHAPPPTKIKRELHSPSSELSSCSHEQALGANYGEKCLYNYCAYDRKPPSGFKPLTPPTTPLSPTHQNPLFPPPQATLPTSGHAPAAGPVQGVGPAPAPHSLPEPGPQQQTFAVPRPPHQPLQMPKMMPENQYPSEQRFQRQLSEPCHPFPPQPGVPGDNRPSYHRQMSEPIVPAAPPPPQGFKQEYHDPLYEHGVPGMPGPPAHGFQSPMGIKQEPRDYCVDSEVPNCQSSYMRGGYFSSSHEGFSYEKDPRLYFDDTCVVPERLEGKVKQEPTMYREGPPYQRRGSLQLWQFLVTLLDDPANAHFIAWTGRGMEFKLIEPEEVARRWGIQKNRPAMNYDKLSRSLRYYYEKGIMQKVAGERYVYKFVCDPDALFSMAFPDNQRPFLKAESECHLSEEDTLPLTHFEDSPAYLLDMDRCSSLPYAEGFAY
sequence,measurement,setting,value
CCTGTT,binding signal,FEV,"1.67 fold enrichment (6-mer frequency, TF over GST control)"
same,binding signal,ETV5,"1.79 fold enrichment (6-mer frequency, TF over GST control)"
same,binding signal,HSF1,"1.2 fold enrichment (6-mer frequency, TF over GST control)"
same,binding signal,SPIC,"1.91 fold enrichment (6-mer frequency, TF over GST control)"
same,binding signal,ELF4,"1.72 fold enrichment (6-mer frequency, TF over GST control)"
same,binding signal,ELK4,"1.55 fold enrichment (6-mer frequency, TF over GST control)"
same,binding signal,ETV2,"1.62 fold enrichment (6-mer frequency, TF over GST control)"
same,binding signal,ELF3,"1.62 fold enrichment (6-mer frequency, TF over GST control)"
same,binding signal,CRX,"1.21 fold enrichment (6-mer frequency, TF over GST control)"
same,binding signal,ETV1,"1.69 fold enrichment (6-mer frequency, TF over GST control)"
same,binding signal,ERF,"1.66 fold enrichment (6-mer frequency, TF over GST control)"
same,binding signal,ETV3L,"1.79 fold enrichment (6-mer frequency, TF over GST control)"
same,binding signal,ETS2,"1.8 fold enrichment (6-mer frequency, TF over GST control)"
same,binding signal,SPDEF,"2.09 fold enrichment (6-mer frequency, TF over GST control)"
same,binding signal,ETV7,"1.63 fold enrichment (6-mer frequency, TF over GST control)"
same,binding signal,ELF5,"2.1 fold enrichment (6-mer frequency, TF over GST control)"
same,binding signal,ETV3,"1.9 fold enrichment (6-mer frequency, TF over GST control)"
same,binding signal,ETV6,"1.73 fold enrichment (6-mer frequency, TF over GST control)"
